From PubChem BioAssay (EPA / NIEHS)
Inconclusive results are not listed. The source made the active and inactive calls. The calls were made as follows, unless noted: active = hit-call score of the fitted dose curve at least 0.9, where 1 is the maximum; inactive = score below 0.9.

Legend:
[1] = ATG_NFI_CIS: Attagene CIS-FACTORIAL HepG2 Assay for human Nuclear Factor I (NFI) (AID 2282989); details: HepG2 cis-regulatory reporter, NFI response element transcription; actives raise or lower the signal
Procedure, shortened: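 Transfected HepG2 liver cells, exposed 24 h, supplied total RNA for oligo(dT) reverse transcription and reporter-specific PCR. Labelled, HpaI-cut fragments were sized by capillary electrophoresis; DMSO set the baseline for bidirectional fitting.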

[2] = molecular target: Myc proto-oncogene protein (Homo sapiens) (UniProt P01106); assay: ATG_Myc_CIS: Attagene CIS-FACTORIAL HepG2 Assay for human Myelocytomatosis (Myc) Proto-Oncogene Transcription Factor (AID 2282990); details: HepG2, Attagene cis-reporter transcription factor activity; actives raise or lower the signal
Procedure, shortened: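 Fluorescence intensity of reporter-specific cDNA fragments, separated by capillary electrophoresis, gives the signal. Transfected HepG2 cells carrying cis-promoter reporter constructs are incubated with compound for 24 h; DMSO serves as baseline.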

[3] = ATG_NF_kB_CIS: Attagene CIS-FACTORIAL HepG2 Assay for human Nuclear Factor Kappa B (NF-kB) (AID 2282991); details: HepG2 Attagene cis-factorial NF-kB reporter mRNA; actives raise or lower the signal
Procedure, shortened: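 Fluorescence of labelled RT-PCR products separated by capillary electrophoresis gives reporter mRNA levels from transfected HepG2 cells exposed 24 h; values are fitted in both directions relative to DMSO.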

[4] = ATG_NRF2_ARE_CIS: Attagene CIS-FACTORIAL HepG2 Assay for human Nuclear Factor Erythroid 2 Related Factor 2 (NFR2) response to Antioxidant Response Elements (ARE) (AID 2282992); details: HepG2 Attagene ARE/NRF2 reporter, transcription factor activity; actives raise or lower the signal
Procedure, shortened: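 Readout: reporter mRNA quantified by RT-PCR plus FAM-labelled primer extension, HpaI digestion and capillary electrophoresis, 24 h after dosing transfected HepG2 cells. Gain or loss of signal is fitted bidirectionally against DMSO baseline.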

[5] = ATG_Oct_MLP_CIS: Attagene CIS-FACTORIAL HepG2 Assay for human Octamer-Binding Transcription Factor (Oct) (AID 2282993); details: HepG2 Attagene cis-factorial Oct reporter, mRNA; actives raise or lower the signal
Procedure, shortened: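 Using HepG2 cells bearing transfected cis-reporter constructs, mRNA induction was read after 24 h by fluorescent RT-PCR and capillary electrophoresis, with DMSO defining baseline for gain- or loss-of-signal fits.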

[6] = molecular target: Cellular tumor antigen p53 (Homo sapiens) (UniProt P04637); assay: ATG_p53_CIS: Attagene CIS-FACTORIAL HepG2 Assay for human p53 Transcription Factor (AID 2282994); details: HepG2 p53 cis-element reporter, Attagene mRNA; actives raise or lower the signal
Procedure, shortened: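 Read-out: reporter mRNA by RT-PCR plus capillary electrophoresis with fluorescence detection. Human HepG2 liver cells carried transfected multi-reporter cis-element constructs, dosed 24 h. Gain or loss of signal fitted bidirectionally against DMSO control.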

[7] = molecular target: human Peroxisome Proliferator-activated Receptor alpha (PPARa), PPARA (gene 5465) (UniProt Q07869); assay: ATG_PPARa_TRANS: Attagene TRANS-FACTORIAL HepG2 Assay for human Peroxisome Proliferator-activated Receptor alpha (PPARa) (AID 2283001; active = hit-call score of the fitted dose curve at least 0.9, where 1 is the maximum)
Procedure, shortened: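 Transient HepG2 transfection, GAL4-UAS reporters, NR-Gal4 chimeras; 24 h compound exposure. Readout: reporter transcripts by RT-PCR, 6-FAM primer extension, HpaI digest, capillary electrophoresis. Positive direction vs DMSO baseline.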

[8] = molecular target: human Peroxisome Proliferator-activated Receptor delta (PPARd), PPARD (gene 5467) (UniProt Q03181); assay: ATG_PPARd_TRANS: Attagene TRANS-FACTORIAL HepG2 Assay for human Peroxisome Proliferator-activated Receptor delta (PPARd) (AID 2283002; active = hit-call score of the fitted dose curve at least 0.9, where 1 is the maximum)
Procedure, shortened: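 Fluorescence from capillary electrophoresis of labelled RT-PCR reporter fragments gives the signal; DMSO sets baseline. Cells: HepG2 transiently carrying GAL4-UAS reporter units plus chimeric nuclear receptor-Gal4 proteins, exposed to chemicals for 24 h.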

[9] = molecular target: Retinoic acid receptor alpha (Homo sapiens) (UniProt P10276); assay: ATG_RARa_TRANS: Attagene TRANS-FACTORIAL HepG2 Assay for human Retinoic Acid Receptor alpha (RARa) (AID 2283005; active = hit-call score of the fitted dose curve at least 0.9, where 1 is the maximum)
Procedure, shortened: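 HepG2 transiently transfected with multiplex GAL4-UAS reporter units including a human RARa–GAL4 chimera; 24 h compound exposure. Reporter mRNA quantified by RT-PCR, 6-FAM labeling and capillary electrophoresis; gain of signal versus DMSO.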

[10] = molecular target: Peroxisome proliferator-activated receptor gamma (Homo sapiens) (UniProt P37231); assay: ATG_PPARg_TRANS: Attagene TRANS-FACTORIAL HepG2 Assay for human Peroxisome Proliferator-activated Receptor-gamma (PPARg) (AID 2283007; active = hit-call score of the fitted dose curve at least 0.9, where 1 is the maximum)
Procedure, shortened: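 Twenty-four hours after chemical dosing of transiently transfected HepG2 cells, isolated RNA was converted to cDNA, reporter sequences amplified and 6-FAM-labelled, then HpaI-digested and analysed by capillary electrophoresis. Signal increase against DMSO was fitted.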

[11] = molecular target: Nuclear receptor subfamily 1 group I member 2 (Homo sapiens) (UniProt O75469); assay: ATG_PXR_TRANS: Attagene TRANS-FACTORIAL HepG2 Assay for human Pregnane X Receptor (PXR) (AID 2283008; active = hit-call score of the fitted dose curve at least 0.9, where 1 is the maximum)
Procedure, shortened: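 Trans-factorial format: exogenous NR-Gal4 fusion activity, not endogenous factor, in transfected human HepG2 liver cells. After 24 h dosing, RNA isolated, reverse-transcribed, amplified and resolved by capillary electrophoresis; induction scored versus DMSO.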

[12] = molecular target: human RAR-related Orphan Receptor beta (RORb), RORB (gene 6096) (UniProt Q92753); assay: ATG_RORb_TRANS: Attagene TRANS-FACTORIAL HepG2 Assay for human RAR-related Orphan Receptor beta (RORb) (AID 2283010; active = hit-call score of the fitted dose curve at least 0.9, where 1 is the maximum)
Procedure, shortened: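 HepG2, transient MRTU transfection (GAL4-UAS reporters, exogenous NR-Gal4 chimeras); 24 h compound exposure; total RNA → RT-PCR → 6-FAM primer extension → HpaI digest → CE fluorescence. Positive direction vs DMSO baseline.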

[13] = molecular target: human Retinoic Acid Receptor beta (RARb), RARB (gene 5915) (UniProt P10826); assay: ATG_RARb_TRANS: Attagene TRANS-FACTORIAL HepG2 Assay for human Retinoic Acid Receptor beta (AID 2283004; active = hit-call score of the fitted dose curve at least 0.9, where 1 is the maximum)
Procedure, shortened: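 Transient transfection of HepG2 with multiple reporter units → chemical dosing, 24 h → total RNA isolation → RT with oligo(dT) → reporter-specific PCR, 6-FAM primer extension, HpaI digest → capillary electrophoresis. Positive direction vs DMSO control.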

[14] = molecular target: human Retinoic Acid Receptor gamma (RARg), RARG (gene 5916) (UniProt P13631); assay: ATG_RARg_TRANS: Attagene TRANS-FACTORIAL HepG2 Assay for human Retinoic Acid Receptor gamma (RARg) (AID 2283009; active = hit-call score of the fitted dose curve at least 0.9, where 1 is the maximum)
Procedure, shortened: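 Readout: reporter transcript levels via RT-PCR, 6-FAM primer-extension labelling, HpaI digestion and capillary electrophoresis. Cells: HepG2 carrying transfected RARg-GAL4 chimera plus UAS reporter set. Dosing 24 h; DMSO negative control.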

[15] = BSK_3C_TissueFactor: BioMAP Diversity Plus: 3C Assay for Tissue Factor Biomarker Activity (AID 2282997); details: BioMAP 3C HUVEC, tissue factor biomarker readout; actives raise or lower the signal
Procedure, shortened: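 After a 24 h chemical exposure of primary human umbilical vein endothelial cells, Tissue Factor levels were quantified by ELISA.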

[16] = BSK_3C_uPAR: BioMAP Diversity Plus: 3C Assay for Urokinase-type plasminogen activator receptor (uPAR) Biomarker Activity (AID 2282998); details: BioMAP 3C HUVEC, uPAR biomarker ELISA; actives raise or lower the signal
Procedure, shortened: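 In this endothelial cell-based assay, human umbilical vein primary cells were treated with chemicals and harvested at 24 h. uPAR was quantified using ELISA, with gains or losses fitted relative to DMSO controls.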

[17] = BSK_3C_VCAM1: BioMAP Diversity Plus: 3C Assay for Vascular cell adhesion molecule 1 (VCAM1) Biomarker Activity (AID 2282999); details: BioMAP 3C HUVEC, VCAM1 ELISA, cytokine-stimulated; actives raise or lower the signal
Procedure, shortened: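 HUVEC primary cells, 24 h compound exposure; VCAM-1 by ELISA; gain/loss of signal fitted bidirectionally vs DMSO baseline.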

[18] = BSK_4H_Eotaxin3: BioMAP Diversity Plus: 4H Assay for Eotaxin 3 Biomarker Activity (AID 2283000); details: primary human endothelial cells (HUVEC); actives raise or lower the signal
Procedure, shortened: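 Chemicals were added to human umbilical vein endothelium cultures, and Eotaxin-3 was quantified by ELISA at 24 h. Values were derived by bidirectional fitting with DMSO serving as negative control and activity baseline.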

[19] = read-out: Intercellular Adhesion Molecule 1 (ICAM1), ICAM1 (gene 3383); assay: BSK_3C_ICAM1: BioMAP Diversity Plus: 3C Assay for Intercellular Adhesion Molecule 1 (ICAM1) Biomarker Activity (AID 2283003); details: primary human endothelial cells (HUVEC); actives raise or lower the signal
Procedure, shortened: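 ELISA read-out of ICAM-1; HUVEC (primary human), 3C system, 24 h post-dosing; bidirectional fit vs DMSO baseline.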

[20] = BSK_3C_Proliferation: Cell Proliferation Assessment in the BioMAP Diversity Plus: 3C Assay (AID 2283006); details: primary human endothelial cells (HUVEC);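 also: potency may reflect either rise or fall in cell number versus DMSO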
Procedure, shortened: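 HUVEC, sub-confluent; 48 h chemical exposure; 10% TCA fix, 0.1% SRB stain, A560 total protein. Gain or loss of signal fitted both directions vs DMSO control.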

Measured: AC50

Nuclear receptor subfamily 1 group I member 2 (Homo sapiens), sequence (O75469 whole entry, looked up, the tested form may be a part): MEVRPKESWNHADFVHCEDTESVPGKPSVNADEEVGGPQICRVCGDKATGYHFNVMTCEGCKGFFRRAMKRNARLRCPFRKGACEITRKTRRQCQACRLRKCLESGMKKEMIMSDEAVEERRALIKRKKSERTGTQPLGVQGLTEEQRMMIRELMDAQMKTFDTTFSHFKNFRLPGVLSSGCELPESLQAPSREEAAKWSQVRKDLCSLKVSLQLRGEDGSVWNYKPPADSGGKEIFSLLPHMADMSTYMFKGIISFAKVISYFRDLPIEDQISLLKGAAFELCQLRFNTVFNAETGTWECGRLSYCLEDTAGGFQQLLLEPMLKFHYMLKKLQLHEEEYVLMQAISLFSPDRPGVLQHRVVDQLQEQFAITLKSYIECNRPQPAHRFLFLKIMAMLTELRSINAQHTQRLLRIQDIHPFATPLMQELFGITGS
human Retinoic Acid Receptor beta (RARb), RARB (gene 5915), sequence (P10826 whole entry, looked up): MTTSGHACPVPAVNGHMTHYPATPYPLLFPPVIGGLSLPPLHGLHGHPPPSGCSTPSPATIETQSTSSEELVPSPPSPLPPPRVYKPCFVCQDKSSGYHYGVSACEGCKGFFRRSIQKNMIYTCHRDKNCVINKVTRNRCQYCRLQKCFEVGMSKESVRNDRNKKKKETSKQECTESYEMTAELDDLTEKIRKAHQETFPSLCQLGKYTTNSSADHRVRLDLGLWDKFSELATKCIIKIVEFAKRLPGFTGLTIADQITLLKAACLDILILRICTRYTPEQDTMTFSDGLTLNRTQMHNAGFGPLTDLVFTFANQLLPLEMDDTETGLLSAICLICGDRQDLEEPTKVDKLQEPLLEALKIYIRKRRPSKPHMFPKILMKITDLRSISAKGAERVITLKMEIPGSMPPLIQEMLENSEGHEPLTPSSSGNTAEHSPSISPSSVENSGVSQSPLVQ
Retinoic acid receptor alpha (Homo sapiens), sequence (P10276 whole entry, looked up, the tested form may be a part): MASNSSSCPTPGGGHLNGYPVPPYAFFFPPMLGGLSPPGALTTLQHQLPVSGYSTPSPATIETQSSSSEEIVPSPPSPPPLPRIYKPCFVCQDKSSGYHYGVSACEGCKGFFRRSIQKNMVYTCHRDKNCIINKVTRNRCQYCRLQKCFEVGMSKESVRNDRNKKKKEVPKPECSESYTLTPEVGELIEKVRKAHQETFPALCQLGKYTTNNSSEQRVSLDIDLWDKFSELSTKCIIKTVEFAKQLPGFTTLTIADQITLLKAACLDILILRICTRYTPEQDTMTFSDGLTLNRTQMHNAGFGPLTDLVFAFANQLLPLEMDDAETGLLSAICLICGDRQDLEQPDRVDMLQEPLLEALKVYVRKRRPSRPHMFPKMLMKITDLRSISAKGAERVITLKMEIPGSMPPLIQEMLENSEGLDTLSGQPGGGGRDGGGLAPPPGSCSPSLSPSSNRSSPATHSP
Myc proto-oncogene protein (Homo sapiens), sequence (P01106 whole entry, looked up, the tested form may be a part): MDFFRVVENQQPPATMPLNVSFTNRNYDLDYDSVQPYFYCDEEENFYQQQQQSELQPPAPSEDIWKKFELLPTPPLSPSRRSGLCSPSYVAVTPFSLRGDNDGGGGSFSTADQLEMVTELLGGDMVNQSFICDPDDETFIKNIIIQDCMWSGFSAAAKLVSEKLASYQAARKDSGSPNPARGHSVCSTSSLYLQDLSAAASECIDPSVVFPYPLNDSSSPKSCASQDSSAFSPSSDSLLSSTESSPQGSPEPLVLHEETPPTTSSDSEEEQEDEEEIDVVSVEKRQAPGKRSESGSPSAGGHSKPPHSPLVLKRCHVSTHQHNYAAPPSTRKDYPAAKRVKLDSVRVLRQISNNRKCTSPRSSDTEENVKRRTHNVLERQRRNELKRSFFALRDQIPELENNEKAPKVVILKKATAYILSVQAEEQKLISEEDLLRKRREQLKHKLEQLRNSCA
Cellular tumor antigen p53 (Homo sapiens), sequence (P04637 whole entry, looked up): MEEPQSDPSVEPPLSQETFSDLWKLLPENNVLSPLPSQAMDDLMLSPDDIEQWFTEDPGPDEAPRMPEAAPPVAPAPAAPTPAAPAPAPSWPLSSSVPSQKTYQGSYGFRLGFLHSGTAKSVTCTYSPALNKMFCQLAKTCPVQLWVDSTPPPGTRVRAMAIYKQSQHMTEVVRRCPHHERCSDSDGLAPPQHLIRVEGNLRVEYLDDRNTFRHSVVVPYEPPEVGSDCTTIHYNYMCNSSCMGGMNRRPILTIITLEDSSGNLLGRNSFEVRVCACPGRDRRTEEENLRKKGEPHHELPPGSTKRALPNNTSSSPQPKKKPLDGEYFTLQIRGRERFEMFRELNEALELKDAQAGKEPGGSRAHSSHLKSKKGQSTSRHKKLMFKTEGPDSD
human RAR-related Orphan Receptor beta (RORb), RORB (gene 6096), sequence (Q92753 whole entry, looked up, the tested form may be a part): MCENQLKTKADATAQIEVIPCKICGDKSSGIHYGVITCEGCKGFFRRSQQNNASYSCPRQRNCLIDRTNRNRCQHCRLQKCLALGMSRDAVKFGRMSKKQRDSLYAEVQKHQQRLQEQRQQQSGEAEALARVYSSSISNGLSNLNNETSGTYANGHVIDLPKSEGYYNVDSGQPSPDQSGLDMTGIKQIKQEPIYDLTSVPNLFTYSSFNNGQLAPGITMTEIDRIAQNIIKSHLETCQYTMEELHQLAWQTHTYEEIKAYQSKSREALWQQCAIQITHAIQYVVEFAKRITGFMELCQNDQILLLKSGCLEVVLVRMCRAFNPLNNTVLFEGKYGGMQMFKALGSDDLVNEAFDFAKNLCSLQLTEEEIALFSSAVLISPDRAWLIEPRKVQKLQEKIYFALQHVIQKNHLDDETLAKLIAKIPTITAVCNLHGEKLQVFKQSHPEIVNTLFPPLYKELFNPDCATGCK
Peroxisome proliferator-activated receptor gamma (Homo sapiens), sequence (P37231 whole entry, looked up): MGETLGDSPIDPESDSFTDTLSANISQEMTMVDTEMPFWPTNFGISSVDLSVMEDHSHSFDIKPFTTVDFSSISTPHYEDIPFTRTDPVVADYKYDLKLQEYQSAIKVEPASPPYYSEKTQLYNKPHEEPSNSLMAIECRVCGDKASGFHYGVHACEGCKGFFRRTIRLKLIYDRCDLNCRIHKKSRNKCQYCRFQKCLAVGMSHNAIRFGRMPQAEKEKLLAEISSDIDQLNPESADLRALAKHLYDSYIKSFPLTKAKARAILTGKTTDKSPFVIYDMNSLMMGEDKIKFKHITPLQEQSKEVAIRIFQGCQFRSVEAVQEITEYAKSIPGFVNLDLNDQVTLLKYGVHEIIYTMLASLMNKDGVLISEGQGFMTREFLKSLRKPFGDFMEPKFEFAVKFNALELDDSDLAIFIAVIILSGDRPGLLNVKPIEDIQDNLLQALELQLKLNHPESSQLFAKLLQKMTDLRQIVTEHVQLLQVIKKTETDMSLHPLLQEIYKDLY
human Peroxisome Proliferator-activated Receptor delta (PPARd), PPARD (gene 5467), sequence (Q03181 whole entry, looked up, the tested form may be a part): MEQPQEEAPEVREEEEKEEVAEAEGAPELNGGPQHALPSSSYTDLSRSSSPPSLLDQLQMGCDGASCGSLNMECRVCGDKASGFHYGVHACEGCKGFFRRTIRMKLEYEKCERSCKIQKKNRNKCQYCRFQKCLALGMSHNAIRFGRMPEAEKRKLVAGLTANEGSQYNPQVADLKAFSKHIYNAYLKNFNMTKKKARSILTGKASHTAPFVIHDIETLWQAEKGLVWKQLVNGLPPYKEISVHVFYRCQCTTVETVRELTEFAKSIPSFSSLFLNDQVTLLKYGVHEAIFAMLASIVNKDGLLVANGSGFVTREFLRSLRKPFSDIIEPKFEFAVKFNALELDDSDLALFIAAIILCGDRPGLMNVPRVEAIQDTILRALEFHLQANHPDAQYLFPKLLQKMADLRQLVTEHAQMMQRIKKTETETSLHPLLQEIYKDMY
human Peroxisome Proliferator-activated Receptor alpha (PPARa), PPARA (gene 5465), sequence (Q07869 whole entry, looked up, the tested form may be a part): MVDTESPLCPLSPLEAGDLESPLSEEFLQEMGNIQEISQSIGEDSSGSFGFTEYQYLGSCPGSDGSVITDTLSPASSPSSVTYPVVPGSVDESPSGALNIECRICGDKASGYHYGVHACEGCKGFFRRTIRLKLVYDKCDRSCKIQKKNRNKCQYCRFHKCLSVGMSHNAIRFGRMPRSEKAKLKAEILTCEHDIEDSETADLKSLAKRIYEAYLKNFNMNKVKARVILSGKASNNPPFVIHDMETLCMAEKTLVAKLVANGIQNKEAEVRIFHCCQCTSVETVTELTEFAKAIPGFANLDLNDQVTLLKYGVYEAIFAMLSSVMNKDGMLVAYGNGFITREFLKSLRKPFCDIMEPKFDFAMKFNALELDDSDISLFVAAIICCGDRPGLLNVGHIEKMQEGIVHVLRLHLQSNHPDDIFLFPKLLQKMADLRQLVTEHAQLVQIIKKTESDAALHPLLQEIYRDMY
human Retinoic Acid Receptor gamma (RARg), RARG (gene 5916), sequence (P13631 whole entry, looked up, the tested form may be a part): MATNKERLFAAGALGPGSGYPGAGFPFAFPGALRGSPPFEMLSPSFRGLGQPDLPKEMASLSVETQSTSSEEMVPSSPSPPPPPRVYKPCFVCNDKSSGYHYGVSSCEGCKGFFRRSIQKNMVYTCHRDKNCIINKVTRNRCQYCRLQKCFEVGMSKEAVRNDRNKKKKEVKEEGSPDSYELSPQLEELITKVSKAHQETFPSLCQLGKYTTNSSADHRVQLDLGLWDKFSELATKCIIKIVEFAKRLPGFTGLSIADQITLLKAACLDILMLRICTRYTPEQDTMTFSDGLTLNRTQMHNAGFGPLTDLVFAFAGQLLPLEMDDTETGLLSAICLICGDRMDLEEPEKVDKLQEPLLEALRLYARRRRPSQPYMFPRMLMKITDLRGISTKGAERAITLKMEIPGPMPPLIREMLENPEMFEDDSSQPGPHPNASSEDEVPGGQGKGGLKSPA

Nc1ccc(N=Nc2ccc(-c3ccc(N=Nc4c(S(=O)(=O)O)cc5cc(S(=O)(=O)O)c(N=Nc6ccccc6)c(O)c5c4N)cc3)cc2)c(N)c1
inactive: [1] | [2] | [3] | [4] | [5] | [6] | [7] | [8] | [9] | [10] | [11]

COP(=O)(OC)OC
inactive: [1] | [2] | [3] | [4] | [5] | [6] | [7] | [11] | [12]

CC(Br)C(=O)O (centres undefined)
inactive: [1] | [2] | [3] | [4] | [5] | [6] | [8] | [13] | [11] | [14]

CCN(CC)C(=O)Cl
inactive: [1] | [2] | [3] | [4] | [5] | [6] | [8] | [10] | [11] | [12]

CC(=O)c1cc(C(C)(C)C)cc2c1CCC2(C)C
inactive: [6] | [8] | [10]
active: [1] 74.2 µM | [2] 146 µM | [3] 156 µM | [4] 61.7 µM | [5] 68.3 µM | [11] 5.5 µM

CC(C)(c1ccccc1)c1ccc(O)c(C(C)(C)c2ccccc2)c1
inactive: [2] | [8] | [13] | [9] | [10]
active: [1] 8.31 µM | [3] 8.81 µM | [4] 7.97 µM | [5] 1.76 µM | [15] 11.7 µM | [16] 9.74 µM | [17] 9.15 µM | [18] 9.16 µM | [19] 11.1 µM | [20] 6.91 µM | [11] 0.148 µM

COc1ccc(OC)c(C=O)c1
active: [11] 6.5 µM
inactive: [1] | [2] | [3] | [4] | [5] | [6] | [8] | [10] | [12]

NC(=S)Nc1ccccc1
inactive: [1] | [2] | [3] | [4] | [5] | [15] | [17] | [18] | [7] | [8] | [19] | [13] | [9]

CNC
inactive: [1] | [2] | [3] | [4] | [5] | [6] | [8] | [12]

Clc1ccc(C2(Cn3cncn3)CC(Br)CO2)c(Cl)c1 (centres undefined)
active: [4] 26.9 µM | [11] 0.762 µM
inactive: [1] | [2] | [3] | [5] | [6] | [8]
